According to article PMC7862700, “An all-to-all approach to the identification of sequence-specific readers for epigenetic DNA modifications on cytosine”:

What was measured:
Assay in all cases: DAPPL (digital affinity profiling via proximity ligation, sequencing); 10 mM Tris-HCl pH 7.5, 50 mM NaCl, 1 mM DTT, 4% glycerol, room temperature, 30 min; GST-TFs on glutathione beads, 16-mer random dsDNA library, 0.1% formaldehyde crosslink after washing; high values mean tight binding
Conditions in all cases: protein: recombinant; tags: N-terminal GST; dsDNA, one strand shown
GABPA = target: T1, GABPA (Homo sapiens, UniProt Q06546 1-454)
T1 sequence: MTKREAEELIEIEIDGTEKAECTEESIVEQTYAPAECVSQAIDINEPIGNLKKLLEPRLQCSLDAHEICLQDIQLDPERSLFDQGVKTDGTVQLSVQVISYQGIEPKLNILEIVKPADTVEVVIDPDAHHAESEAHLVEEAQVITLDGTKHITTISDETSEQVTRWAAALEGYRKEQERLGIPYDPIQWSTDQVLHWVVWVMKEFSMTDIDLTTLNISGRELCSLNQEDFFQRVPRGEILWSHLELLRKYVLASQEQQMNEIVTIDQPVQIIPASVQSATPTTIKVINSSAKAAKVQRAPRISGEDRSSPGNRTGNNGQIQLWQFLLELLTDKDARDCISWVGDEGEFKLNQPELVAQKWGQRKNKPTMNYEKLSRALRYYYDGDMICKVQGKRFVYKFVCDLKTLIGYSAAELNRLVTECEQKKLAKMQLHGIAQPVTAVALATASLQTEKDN
Method in brief: (§1)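 A tag-only sample was pooled with DNA-barcoded human transcription factors that had been expressed in yeast as GST fusions and captured on glutathione beads. The pools were incubated for 30 min at room temperature with 200 nmole of a random double-stranded 16-mer DNA library in Tris/NaCl/DTT/glycerol buffer, then washed, crosslinked with 0.1% formaldehyde, proximity-ligated (BsaI/T4 ligase, 1 h, 37 °C), PCR-amplified and sequenced on an Illumina NextSeq500. Binding signal is each hexamer's read frequency for a factor divided by its frequency for the tag-only sample.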

EHF = target: T2, EHF (Homo sapiens, UniProt Q9NZC4 1-300)
T2 sequence: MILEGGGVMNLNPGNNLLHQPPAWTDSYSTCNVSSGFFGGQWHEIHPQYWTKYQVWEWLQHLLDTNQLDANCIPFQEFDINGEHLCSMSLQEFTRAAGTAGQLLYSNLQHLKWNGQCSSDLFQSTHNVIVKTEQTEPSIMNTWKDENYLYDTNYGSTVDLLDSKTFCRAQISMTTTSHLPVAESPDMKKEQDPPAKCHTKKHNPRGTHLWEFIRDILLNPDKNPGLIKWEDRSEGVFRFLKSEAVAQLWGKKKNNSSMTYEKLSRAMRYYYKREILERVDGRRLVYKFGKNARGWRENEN
Method in brief: as §1

ETV5 = ETV5 (Homo sapiens, UniProt P41161 1-510)
Method in brief: as §1

ELK4 = target: T3, ELK4 (Homo sapiens, UniProt P28324-2 1-405)
T3 sequence: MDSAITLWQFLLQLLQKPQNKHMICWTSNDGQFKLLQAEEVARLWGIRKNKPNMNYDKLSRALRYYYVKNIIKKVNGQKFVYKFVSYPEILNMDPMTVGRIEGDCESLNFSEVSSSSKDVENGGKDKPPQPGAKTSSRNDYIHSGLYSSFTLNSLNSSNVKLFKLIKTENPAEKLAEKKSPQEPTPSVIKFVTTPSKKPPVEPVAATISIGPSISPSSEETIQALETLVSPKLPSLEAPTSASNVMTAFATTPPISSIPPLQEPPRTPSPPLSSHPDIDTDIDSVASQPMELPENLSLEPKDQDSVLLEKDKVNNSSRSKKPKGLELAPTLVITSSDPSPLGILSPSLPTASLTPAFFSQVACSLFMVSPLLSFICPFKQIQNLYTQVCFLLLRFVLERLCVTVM
Method in brief: as §1

ERG = target: T4, ERG (Homo sapiens, UniProt P11308 1-479)
T4 sequence: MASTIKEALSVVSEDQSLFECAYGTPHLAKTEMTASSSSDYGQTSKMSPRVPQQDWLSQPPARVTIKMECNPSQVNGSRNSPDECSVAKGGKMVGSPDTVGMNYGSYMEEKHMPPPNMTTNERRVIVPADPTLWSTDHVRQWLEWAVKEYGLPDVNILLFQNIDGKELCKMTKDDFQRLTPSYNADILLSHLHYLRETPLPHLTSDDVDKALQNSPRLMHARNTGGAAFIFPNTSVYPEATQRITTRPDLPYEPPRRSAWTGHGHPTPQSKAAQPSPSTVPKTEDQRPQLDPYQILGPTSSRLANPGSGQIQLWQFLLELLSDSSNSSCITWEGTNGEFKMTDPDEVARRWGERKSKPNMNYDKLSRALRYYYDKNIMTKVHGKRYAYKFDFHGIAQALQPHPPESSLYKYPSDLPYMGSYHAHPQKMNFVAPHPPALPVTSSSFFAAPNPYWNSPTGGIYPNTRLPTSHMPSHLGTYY
Method in brief: as §1

ELF1 = ELF1 (Homo sapiens, UniProt P32519 1-619)
Method in brief: as §1

SPIB = SPIB (Homo sapiens, UniProt Q01892 1-262)
Method in brief: as §1

FEV = target: T5, FEV (Homo sapiens, UniProt Q99581 1-238)
T5 sequence: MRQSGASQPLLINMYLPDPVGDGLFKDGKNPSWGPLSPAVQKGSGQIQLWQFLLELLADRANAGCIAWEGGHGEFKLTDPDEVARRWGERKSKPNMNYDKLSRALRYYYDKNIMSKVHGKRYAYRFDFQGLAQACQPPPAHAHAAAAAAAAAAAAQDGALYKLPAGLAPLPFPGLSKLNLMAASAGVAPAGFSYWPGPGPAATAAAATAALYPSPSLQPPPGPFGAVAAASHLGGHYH
Method in brief: as §1

ELF4 = ELF4 (Homo sapiens, UniProt Q99607 1-663)
Method in brief: as §1

ETV2 = target: T6, ETV2 (Homo sapiens, UniProt O00321 1-342)
T6 sequence: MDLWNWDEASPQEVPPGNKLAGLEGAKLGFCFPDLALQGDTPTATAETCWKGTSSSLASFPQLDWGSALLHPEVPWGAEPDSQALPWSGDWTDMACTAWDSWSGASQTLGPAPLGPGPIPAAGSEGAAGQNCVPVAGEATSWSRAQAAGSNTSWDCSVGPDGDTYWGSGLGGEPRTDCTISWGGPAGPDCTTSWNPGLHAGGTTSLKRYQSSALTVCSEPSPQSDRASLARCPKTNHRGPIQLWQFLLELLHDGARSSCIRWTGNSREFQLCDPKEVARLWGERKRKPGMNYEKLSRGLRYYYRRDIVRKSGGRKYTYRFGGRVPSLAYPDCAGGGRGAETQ
Method in brief: as §1

ELF3 = target: T7, ELF3 (Homo sapiens, UniProt P78545 1-371)
T7 sequence: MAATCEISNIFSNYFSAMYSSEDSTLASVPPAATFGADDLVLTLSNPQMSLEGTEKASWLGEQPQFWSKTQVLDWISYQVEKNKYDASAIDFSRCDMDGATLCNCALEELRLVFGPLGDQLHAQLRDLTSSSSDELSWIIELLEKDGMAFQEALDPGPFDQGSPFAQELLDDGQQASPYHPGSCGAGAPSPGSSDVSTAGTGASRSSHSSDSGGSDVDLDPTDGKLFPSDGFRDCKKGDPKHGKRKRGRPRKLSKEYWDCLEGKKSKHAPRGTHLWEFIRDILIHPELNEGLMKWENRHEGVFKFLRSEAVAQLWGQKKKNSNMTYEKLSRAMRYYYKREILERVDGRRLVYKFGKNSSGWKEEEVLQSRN
Method in brief: as §1

ETV1 = ETV1 (Homo sapiens, UniProt P50549 1-477)
Method in brief: as §1

ERF = target: T8, ERF (Homo sapiens, UniProt P50548 1-548)
T8 sequence: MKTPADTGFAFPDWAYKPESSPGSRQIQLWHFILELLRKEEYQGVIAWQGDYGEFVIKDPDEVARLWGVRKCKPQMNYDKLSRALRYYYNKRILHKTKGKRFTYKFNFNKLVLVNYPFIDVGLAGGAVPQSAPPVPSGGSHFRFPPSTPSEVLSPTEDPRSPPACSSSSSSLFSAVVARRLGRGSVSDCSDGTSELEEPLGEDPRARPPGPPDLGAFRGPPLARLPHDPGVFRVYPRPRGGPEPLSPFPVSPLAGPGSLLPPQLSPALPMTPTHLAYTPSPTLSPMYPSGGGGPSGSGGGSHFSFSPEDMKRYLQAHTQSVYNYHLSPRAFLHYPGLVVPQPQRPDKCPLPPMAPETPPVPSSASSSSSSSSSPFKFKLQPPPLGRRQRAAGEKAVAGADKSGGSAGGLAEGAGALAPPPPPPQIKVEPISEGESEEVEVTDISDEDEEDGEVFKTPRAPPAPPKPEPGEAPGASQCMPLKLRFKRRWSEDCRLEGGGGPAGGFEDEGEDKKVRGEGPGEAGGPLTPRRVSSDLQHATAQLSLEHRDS
Method in brief: as §1

ETV3L = target: T9, ETV3L (Homo sapiens, UniProt Q6ZN32 1-361)
T9 sequence: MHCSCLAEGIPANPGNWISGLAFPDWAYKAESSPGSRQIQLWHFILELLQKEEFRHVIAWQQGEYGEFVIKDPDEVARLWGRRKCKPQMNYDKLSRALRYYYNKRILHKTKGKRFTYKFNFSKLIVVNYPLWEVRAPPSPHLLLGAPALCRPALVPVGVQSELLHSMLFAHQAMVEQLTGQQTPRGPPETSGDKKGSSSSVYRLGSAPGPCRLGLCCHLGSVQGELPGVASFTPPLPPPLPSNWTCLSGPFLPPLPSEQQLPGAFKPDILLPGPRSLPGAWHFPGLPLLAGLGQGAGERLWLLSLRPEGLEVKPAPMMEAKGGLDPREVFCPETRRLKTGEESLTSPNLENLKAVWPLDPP
Method in brief: as §1

SPDEF = target: T10, SPDEF (Homo sapiens, UniProt O95238 1-335)
T10 sequence: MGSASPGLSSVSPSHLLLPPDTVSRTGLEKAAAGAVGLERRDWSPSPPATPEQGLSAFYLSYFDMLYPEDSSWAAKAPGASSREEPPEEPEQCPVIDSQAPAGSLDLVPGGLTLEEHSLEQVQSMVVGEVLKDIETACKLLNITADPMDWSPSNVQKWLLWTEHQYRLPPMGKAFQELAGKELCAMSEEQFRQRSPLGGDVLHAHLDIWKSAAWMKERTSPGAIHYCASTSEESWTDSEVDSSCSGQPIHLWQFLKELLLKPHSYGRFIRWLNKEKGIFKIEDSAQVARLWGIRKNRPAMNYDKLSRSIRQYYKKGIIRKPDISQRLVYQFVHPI
Method in brief: as §1

ETV7 = target: T11, ETV7 (Homo sapiens, UniProt Q9Y603 1-341)
T11 sequence: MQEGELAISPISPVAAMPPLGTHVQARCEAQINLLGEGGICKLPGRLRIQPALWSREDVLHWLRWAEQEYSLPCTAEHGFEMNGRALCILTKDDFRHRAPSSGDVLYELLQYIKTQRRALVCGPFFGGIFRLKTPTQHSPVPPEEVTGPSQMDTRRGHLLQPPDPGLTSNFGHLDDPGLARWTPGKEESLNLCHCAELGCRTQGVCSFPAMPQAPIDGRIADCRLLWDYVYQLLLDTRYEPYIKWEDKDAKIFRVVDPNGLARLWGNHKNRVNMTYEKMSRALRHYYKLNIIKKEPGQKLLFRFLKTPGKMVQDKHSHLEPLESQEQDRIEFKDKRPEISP
Method in brief: as §1

ETV6 = ETV6 (Homo sapiens, UniProt P41212 1-452)
Method in brief: as §1

Chain of ETV5 (P41161 whole entry): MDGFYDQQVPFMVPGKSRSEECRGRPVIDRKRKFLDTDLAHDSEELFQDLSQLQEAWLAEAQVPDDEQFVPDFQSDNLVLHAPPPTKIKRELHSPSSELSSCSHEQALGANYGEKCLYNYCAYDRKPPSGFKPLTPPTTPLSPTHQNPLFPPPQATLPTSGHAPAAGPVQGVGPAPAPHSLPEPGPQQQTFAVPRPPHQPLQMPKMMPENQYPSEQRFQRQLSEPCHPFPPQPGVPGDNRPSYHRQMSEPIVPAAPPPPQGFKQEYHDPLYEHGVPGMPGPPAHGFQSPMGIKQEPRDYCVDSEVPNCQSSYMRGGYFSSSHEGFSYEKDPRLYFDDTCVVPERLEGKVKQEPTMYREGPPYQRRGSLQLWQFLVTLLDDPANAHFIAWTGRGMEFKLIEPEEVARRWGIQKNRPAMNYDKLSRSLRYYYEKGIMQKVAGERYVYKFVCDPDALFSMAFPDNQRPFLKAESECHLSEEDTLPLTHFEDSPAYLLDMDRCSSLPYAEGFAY
Chain of ELF4 (Q99607 whole entry): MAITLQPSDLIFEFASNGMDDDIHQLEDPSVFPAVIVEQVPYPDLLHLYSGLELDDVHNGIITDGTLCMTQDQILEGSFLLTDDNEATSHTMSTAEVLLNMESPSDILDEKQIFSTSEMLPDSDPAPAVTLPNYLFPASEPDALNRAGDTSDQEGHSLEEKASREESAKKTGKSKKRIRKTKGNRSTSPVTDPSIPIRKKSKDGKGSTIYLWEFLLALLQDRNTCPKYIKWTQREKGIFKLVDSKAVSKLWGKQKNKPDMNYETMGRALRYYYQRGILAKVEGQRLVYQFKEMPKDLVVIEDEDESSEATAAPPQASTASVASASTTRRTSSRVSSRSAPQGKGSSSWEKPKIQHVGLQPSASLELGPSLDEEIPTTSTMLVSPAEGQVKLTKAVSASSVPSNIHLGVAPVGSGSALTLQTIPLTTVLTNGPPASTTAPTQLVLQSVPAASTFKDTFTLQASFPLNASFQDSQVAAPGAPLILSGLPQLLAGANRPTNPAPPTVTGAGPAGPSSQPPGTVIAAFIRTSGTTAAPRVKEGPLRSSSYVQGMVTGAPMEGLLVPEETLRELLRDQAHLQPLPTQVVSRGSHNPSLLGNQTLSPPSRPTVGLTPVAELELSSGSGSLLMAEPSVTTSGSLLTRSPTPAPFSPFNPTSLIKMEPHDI
Chain of ETV6 (P41212 whole entry): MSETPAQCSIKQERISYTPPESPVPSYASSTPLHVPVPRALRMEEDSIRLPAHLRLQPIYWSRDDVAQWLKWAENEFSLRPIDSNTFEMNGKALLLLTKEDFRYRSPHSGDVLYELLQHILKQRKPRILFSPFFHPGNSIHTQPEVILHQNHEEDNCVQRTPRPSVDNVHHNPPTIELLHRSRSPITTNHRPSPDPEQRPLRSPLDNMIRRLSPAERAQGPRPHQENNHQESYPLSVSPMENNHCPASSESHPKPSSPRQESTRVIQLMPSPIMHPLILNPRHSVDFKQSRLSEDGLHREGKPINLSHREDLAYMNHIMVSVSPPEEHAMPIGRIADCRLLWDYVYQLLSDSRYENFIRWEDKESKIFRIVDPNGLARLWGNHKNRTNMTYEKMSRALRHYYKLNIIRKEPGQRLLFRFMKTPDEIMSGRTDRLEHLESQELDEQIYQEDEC
Chain of ETV1 (P50549 whole entry): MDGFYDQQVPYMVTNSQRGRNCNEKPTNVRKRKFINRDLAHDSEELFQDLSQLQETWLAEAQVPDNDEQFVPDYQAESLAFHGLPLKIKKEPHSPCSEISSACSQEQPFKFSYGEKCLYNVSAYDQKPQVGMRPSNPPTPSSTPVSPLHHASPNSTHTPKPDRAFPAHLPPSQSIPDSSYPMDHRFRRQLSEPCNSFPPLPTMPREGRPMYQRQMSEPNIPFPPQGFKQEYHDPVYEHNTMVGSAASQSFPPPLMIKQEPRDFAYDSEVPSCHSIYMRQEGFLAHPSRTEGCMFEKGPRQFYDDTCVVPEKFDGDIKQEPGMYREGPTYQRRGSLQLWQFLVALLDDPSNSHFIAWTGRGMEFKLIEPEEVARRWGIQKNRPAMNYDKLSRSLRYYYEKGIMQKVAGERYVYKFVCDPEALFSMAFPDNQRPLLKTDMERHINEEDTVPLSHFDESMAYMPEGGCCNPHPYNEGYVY
Chain of ELF1 (P32519 whole entry): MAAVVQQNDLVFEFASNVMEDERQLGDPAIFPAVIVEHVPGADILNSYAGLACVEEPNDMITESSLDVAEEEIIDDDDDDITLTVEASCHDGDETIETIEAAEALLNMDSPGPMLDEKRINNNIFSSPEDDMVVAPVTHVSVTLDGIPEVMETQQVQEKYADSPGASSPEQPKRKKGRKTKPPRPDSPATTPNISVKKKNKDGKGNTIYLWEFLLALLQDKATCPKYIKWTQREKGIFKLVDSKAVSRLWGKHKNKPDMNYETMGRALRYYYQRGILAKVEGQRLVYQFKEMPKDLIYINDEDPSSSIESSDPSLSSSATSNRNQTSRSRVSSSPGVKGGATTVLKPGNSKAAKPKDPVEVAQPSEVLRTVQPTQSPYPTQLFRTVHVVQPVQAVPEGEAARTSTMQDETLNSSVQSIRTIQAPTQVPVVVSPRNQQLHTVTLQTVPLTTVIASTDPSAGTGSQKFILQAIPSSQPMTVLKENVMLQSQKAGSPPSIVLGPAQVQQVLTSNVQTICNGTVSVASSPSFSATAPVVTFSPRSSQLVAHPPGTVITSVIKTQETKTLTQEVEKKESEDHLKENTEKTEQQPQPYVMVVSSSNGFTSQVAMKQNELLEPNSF
Chain of SPIB (Q01892 whole entry): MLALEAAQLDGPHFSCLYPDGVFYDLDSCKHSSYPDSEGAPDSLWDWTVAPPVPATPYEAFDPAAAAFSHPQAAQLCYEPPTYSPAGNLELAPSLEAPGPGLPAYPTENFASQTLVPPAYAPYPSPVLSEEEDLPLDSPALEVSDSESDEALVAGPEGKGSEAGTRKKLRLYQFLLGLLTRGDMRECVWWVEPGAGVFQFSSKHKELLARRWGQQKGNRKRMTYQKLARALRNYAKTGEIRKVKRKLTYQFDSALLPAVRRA

Sequence | binding signal (GABPA) | binding signal (EHF) | binding signal (ETV5) | binding signal (ELK4) | binding signal (ERG) | binding signal (ELF1) | binding signal (SPIB) | binding signal (FEV) | binding signal (ELF4) | binding signal (ETV2) | binding signal (ELF3) | binding signal (ETV1) | binding signal (ERF) | binding signal (ETV3L) | binding signal (SPDEF) | binding signal (ETV7) | binding signal (ETV6)
CGAAGG | 1 fold enrichment (6-mer frequency, TF over GST control) | 1.03 fold enrichment (6-mer frequency, TF over GST control) | 1.05 fold enrichment (6-mer frequency, TF over GST control) | 1.06 fold enrichment (6-mer frequency, TF over GST control) | – | – | – | – | – | – | – | – | – | – | – | – | –
CATAAT | 1.01 fold enrichment (6-mer frequency, TF over GST control) | 1.13 fold enrichment (6-mer frequency, TF over GST control) | 1.09 fold enrichment (6-mer frequency, TF over GST control) | 1.03 fold enrichment (6-mer frequency, TF over GST control) | 1.1 fold enrichment (6-mer frequency, TF over GST control) | 1.02 fold enrichment (6-mer frequency, TF over GST control) | 1.04 fold enrichment (6-mer frequency, TF over GST control) | 1.01 fold enrichment (6-mer frequency, TF over GST control) | 1.01 fold enrichment (6-mer frequency, TF over GST control) | 1 fold enrichment (6-mer frequency, TF over GST control) | 1.01 fold enrichment (6-mer frequency, TF over GST control) | 1.05 fold enrichment (6-mer frequency, TF over GST control) | 1.02 fold enrichment (6-mer frequency, TF over GST control) | 1.01 fold enrichment (6-mer frequency, TF over GST control) | 1 fold enrichment (6-mer frequency, TF over GST control) | 1.02 fold enrichment (6-mer frequency, TF over GST control) | 1.07 fold enrichment (6-mer frequency, TF over GST control)
